The nature of assay [1]: NCI Yeast Anticancer Drug Screen. Data for the rad50 strain (AID 155).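 Further: 0% = growth of vehicle-only cultures of the same strain.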 As to conditions: S. cerevisiae rad50 strain growth inhibition, active compounds read high. The method in brief: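 Genetically altered yeast (DNA repair pathway); compound treatment; growth inhibition vs vehicle ctrl.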
A short description of assay [2]: NCI Yeast Anticancer Drug Screen. Data for the mec2-1 strain (AID 157). As to conditions: S. cerevisiae mec2-1 strain, active compounds read high. An outline of the steps: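 Compounds were applied to mec2-1 yeast cells. Their growth was then compared with that of vehicle-treated cultures to give growth inhibition.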
Assay [3] in a line: NCI Yeast Anticancer Drug Screen. Data for the sgs1 mgt1 strain (AID 161).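 Further: 0% = growth of cultures given vehicle only.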 As to conditions: S. cerevisiae sgs1 mgt1 strain, active compounds read high. The method in brief: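 Growth of a repair-deficient yeast mutant was monitored after compound treatment and expressed as inhibition relative to vehicle-treated cultures.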
A short description of assay [4]: NCI Yeast Anticancer Drug Screen. Data for the cln2 rad14 strain (AID 165).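 Further: 0% = growth equal to vehicle treated cultures.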 As to conditions: S. cerevisiae cln2 rad14 strain, active compounds read high. The method in brief: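 Strain: cln2 rad14 yeast, altered in cell cycle control and DNA damage repair. Read-out: growth inhibition vs vehicle.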
Assay [5] is described as follows: NCI Yeast Anticancer Drug Screen. Data for the bub3 strain (AID 167). As to conditions: S. cerevisiae bub3 mutant strain, active compounds read high. The method in brief: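 Yeast carrying a defined mutation is treated with each compound, and growth is compared with that of vehicle-exposed cells to give inhibition.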
Assay [6] can be described thus: NCI Yeast Anticancer Drug Screen. Data for the mlh1 rad18 strain (AID 175). As to conditions: S. cerevisiae mlh1 rad18 strain growth inhibition, active compounds read high. The method in brief:
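A repair-deficient yeast strain is exposed to test compound, and growth is scored relative to vehicle-treated controls.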

Setting [7] is: at 5.0 µM (retest, dose inferred, filed as 0.5).
The mark [8] stands for this setting: at 50.0 µM (retest, dose inferred, filed as 5.0).

SMILES strings stand for the structures. This is part of a sample that, as a whole, favours compounds with a hit. Of some 79,000 tested, about 15% had one in any assay. Unmarked numbers belong to inactive results. The source made the active and inactive calls. No stated cut-off is given here; in the data, active means growth inhibition above about 70%; inactive means the rest.

For `CCCCCCC(/C=C/c1c(Cl)cccc1Cl)=N\O`, the growth inhibition in assay [1] (setting [7]) was -4%; in assay [1] (setting [8]), 24%; in assay [1] (at 50.0 µM) it was 83.4% (active); in assay [2] (setting [7]) it was -4%; in assay [2] (setting [8]), 46%; in assay [2] (at 50.0 µM), 91.7% (active). Also, the growth inhibition in assay [3] (setting [7]) is -6%; in assay [3] (setting [8]), 67%; in assay [3] (at 50.0 µM), 91.3% (active); in assay [4] (setting [7]), -1%; in assay [4] (setting [8]), 12%; in assay [4] (at 50.0 µM) it was 69.1%. The growth inhibition was -4% in assay [5] (setting [7]); 53% in assay [5] (setting [8]); 92.8% (active) in assay [5] (at 50.0 µM); -10% in assay [6] (setting [7]); 56% in assay [6] (setting [8]); 94.2% (active) in assay [6] (at 50.0 µM).
For the compound `CC(=O)N=C1N(/C=C2\C(=O)Oc3ccccc3C2=O)C(=O)/C(=C/c2cccc(Cl)c2Cl)N1C`, the growth inhibition in assay [1] (setting [7]) was 5%; in assay [1] (setting [8]), 89% (active); in assay [1] (at 50.0 µM), -7.75%; in assay [2] (setting [7]), 12%; in assay [2] (setting [8]) it was 61%; in assay [2] (at 50.0 µM), 0.2%. The growth inhibition in assay [3] (setting [7]) is -12%; in assay [3] (setting [8]) it was 8%; in assay [3] (at 50.0 µM) it was 28.2%; in assay [4] (setting [7]), 7%; in assay [4] (setting [8]), 25%; in assay [4] (at 50.0 µM) it was -21.8%. Also, the growth inhibition in assay [5] (setting [7]) was -11%; in assay [5] (setting [8]) it was 17%; in assay [5] (at 50.0 µM) it was -37.5%; in assay [6] (setting [7]), 13%; in assay [6] (setting [8]) it was 95% (active); in assay [6] (at 50.0 µM) it was -22.4%.
Turning to `CC(=O)N1c2ccccc2Sc2ccc(C(=O)CCl)cc21`, the growth inhibition in assay [1] (setting [7]) is 14%; in assay [1] (setting [8]), 79% (active); in assay [1] (at 50.0 µM), 95.7% (active); in assay [2] (setting [7]), 19%; in assay [2] (setting [8]), 95% (active); in assay [2] (at 50.0 µM) it was 95.7% (active). The growth inhibition is 15% in assay [3] (setting [7]); 91% (active) in assay [3] (setting [8]); 93.9% (active) in assay [3] (at 50.0 µM); 9% in assay [4] (setting [7]); 50% in assay [4] (setting [8]); 81.2% (active) in assay [4] (at 50.0 µM). Also, the growth inhibition in assay [5] (setting [7]) is 8%; in assay [5] (setting [8]), 91% (active); in assay [5] (at 50.0 µM), 95.8% (active); in assay [6] (setting [7]), 30%; in assay [6] (setting [8]) it was 94% (active); in assay [6] (at 50.0 µM), 94.7% (active).
Consider `CN(C)C1C=CCC(c2ccccc2)C1[N+](=O)[O-]` (stereo not given), for which the growth inhibition was 1% in assay [1] (setting [7]); 83% (active) in assay [1] (setting [8]); 93.2% (active) in assay [1] (at 50.0 µM); 10% in assay [2] (setting [7]); 68% in assay [2] (setting [8]); 96.9% (active) in assay [2] (at 50.0 µM). Further, the growth inhibition was 7% in assay [3] (setting [7]); 81% (active) in assay [3] (setting [8]); 98.5% (active) in assay [3] (at 50.0 µM); 5% in assay [4] (setting [7]); 70% (active) in assay [4] (setting [8]); 92.3% (active) in assay [4] (at 50.0 µM). Further, the growth inhibition in assay [5] (setting [7]) is 1%; in assay [5] (setting [8]), 79% (active); in assay [5] (at 50.0 µM) it was 92.5% (active); in assay [6] (setting [7]) it was 5%; in assay [6] (setting [8]) it was 94% (active); in assay [6] (at 50.0 µM), 98.8% (active).
As for `COc1cc(NCCCCCNC(C)C)c2ncc(C)c(C)c2c1`, the growth inhibition in assay [1] (setting [7]) was 3%; in assay [1] (setting [8]), 36%; in assay [1] (at 50.0 µM), 75.7% (active); in assay [2] (setting [7]), -4%; in assay [2] (setting [8]), 6%; in assay [2] (at 50.0 µM) it was 44.5%. The growth inhibition in assay [3] (setting [7]) is 3%; in assay [3] (setting [8]), 23%; in assay [3] (at 50.0 µM) it was 61.4%; in assay [4] (setting [7]), 7%; in assay [4] (setting [8]), 20%; in assay [4] (at 50.0 µM) it was 12.1%. Further, the growth inhibition in assay [5] (setting [7]) is 3%; in assay [5] (setting [8]) it was 35%; in assay [5] (at 50.0 µM) it was 79% (active); in assay [6] (setting [7]), 9%; in assay [6] (setting [8]), 27%; in assay [6] (at 50.0 µM) it was 55.4%.
With `CCc1ccccc1NC(=O)C(=O)C(C#N)c1c(Cl)cccc1Cl` (stereo not given), the growth inhibition was -8% in assay [1] (setting [7]); -2% in assay [1] (setting [8]); -26.7% in assay [1] (at 50.0 µM); 2% in assay [2] (setting [7]); 1% in assay [2] (setting [8]); 8.8% in assay [2] (at 50.0 µM). Further, the growth inhibition was -17% in assay [3] (setting [7]); -33% in assay [3] (setting [8]); 20.7% in assay [3] (at 50.0 µM); -6% in assay [4] (setting [7]); 4% in assay [4] (setting [8]); -28.7% in assay [4] (at 50.0 µM). Also, the growth inhibition in assay [5] (setting [7]) was 1%; in assay [5] (setting [8]), 0%; in assay [5] (at 50.0 µM), 12.2%; in assay [6] (setting [7]), 0%; in assay [6] (setting [8]) it was -1%; in assay [6] (at 50.0 µM) it was 14.7%.
For `O=C(/C=C/c1cccc([N+](=O)[O-])c1)CCl`, the growth inhibition in assay [1] (setting [7]) was 1%; in assay [1] (setting [8]) it was 98% (active); in assay [1] (at 50.0 µM), 99.3% (active); in assay [2] (setting [7]), -20%; in assay [2] (setting [8]) it was 99% (active); in assay [2] (at 50.0 µM), 99.6% (active). The growth inhibition in assay [3] (setting [7]) is 13%; in assay [3] (setting [8]) it was 99% (active); in assay [3] (at 50.0 µM) it was 99.2% (active); in assay [4] (setting [7]), -22%; in assay [4] (setting [8]), 98% (active); in assay [4] (at 50.0 µM), 98.9% (active). Besides, the growth inhibition in assay [5] (setting [7]) was 14%; in assay [5] (setting [8]), 98% (active); in assay [5] (at 50.0 µM), 99.5% (active); in assay [6] (setting [7]), -32%; in assay [6] (setting [8]) it was 98% (active); in assay [6] (at 50.0 µM) it was 99.3% (active).
With `C[n+]1cc2c3ccccc3ccc2c2ccccc21`, the growth inhibition was 37% in assay [1] (setting [7]); 79% (active) in assay [1] (setting [8]); 59.3% in assay [1] (at 50.0 µM); 37% in assay [2] (setting [7]); 69% in assay [2] (setting [8]); 53.2% in assay [2] (at 50.0 µM). The growth inhibition was 32% in assay [3] (setting [7]); 66% in assay [3] (setting [8]); 75.2% (active) in assay [3] (at 50.0 µM); 26% in assay [4] (setting [7]); 45% in assay [4] (setting [8]); 56% in assay [4] (at 50.0 µM). Also, the growth inhibition is 7% in assay [5] (setting [7]); 57% in assay [5] (setting [8]); 47% in assay [5] (at 50.0 µM); 39% in assay [6] (setting [7]); 83% (active) in assay [6] (setting [8]); 40.3% in assay [6] (at 50.0 µM).
For the compound `CCNc1cc(SC)nc(N)n1`, the growth inhibition in assay [1] (setting [7]) was 1%; in assay [1] (setting [8]), -4%; in assay [1] (at 50.0 µM), 1.2%; in assay [2] (setting [7]) it was -1%; in assay [2] (setting [8]), 2%; in assay [2] (at 50.0 µM), 37.1%. For the same compound, the growth inhibition is -1% in assay [3] (setting [7]); -3% in assay [3] (setting [8]); -7.6% in assay [3] (at 50.0 µM); -8% in assay [4] (setting [7]); 3% in assay [4] (setting [8]); -3.6% in assay [4] (at 50.0 µM). Also, the growth inhibition was -2% in assay [5] (setting [7]); -1% in assay [5] (setting [8]); -23.2% in assay [5] (at 50.0 µM); 1% in assay [6] (setting [7]); -4% in assay [6] (setting [8]); -22.4% in assay [6] (at 50.0 µM).
Turning to `O=C(Nc1ccccc1)C(F)(F)C(F)(F)C(F)(F)F`, the growth inhibition was 6% in assay [1] (setting [7]); 2% in assay [1] (setting [8]); 12.6% in assay [1] (at 50.0 µM); -1% in assay [2] (setting [7]); -24% in assay [2] (setting [8]); 12.7% in assay [2] (at 50.0 µM). Besides, the growth inhibition in assay [3] (setting [7]) was 17%; in assay [3] (setting [8]) it was 14%; in assay [3] (at 50.0 µM), -0.35%; in assay [4] (setting [7]) it was 5%; in assay [4] (setting [8]), 5%; in assay [4] (at 50.0 µM) it was 26.1%. Moreover, the growth inhibition is 15% in assay [5] (setting [7]); 27% in assay [5] (setting [8]); -1% in assay [5] (at 50.0 µM); 5% in assay [6] (setting [7]); 28% in assay [6] (setting [8]); 11.6% in assay [6] (at 50.0 µM).

These data come from PubChem BioAssay (NCI).
